This is an account of results in PubChem BioAssay (EPA / NIEHS).

Assay [1] has as its target Estrogen-related receptor gamma (Homo sapiens) (UniProt P62508). Nature of the assay: ATG_ERRg_TRANS: Attagene TRANS-FACTORIAL HepG2 Assay for human Estrogen-Related Receptor gamma (ERRg) (AID 2282977).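 Note: hits increase reporter signal over DMSO so potencies reflect activators.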 The following applies: HepG2 Attagene TRANS reporter, ERRg transactivation. In outline: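 Readout: fluorescent reporter-mRNA fragments resolved by capillary electrophoresis after RT-PCR and HpaI cut. Cells: transiently transfected HepG2 carrying GAL4-UAS reporters driven by exogenous NR-Gal4 chimeras, dosed 24 h. Activity fitted upward relative to DMSO baseline.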

Assay [2] addresses Bile acid receptor (Homo sapiens) (UniProt Q96RI1). Description: ATG_FXR_TRANS: Attagene TRANS-FACTORIAL HepG2 Assay for Farnesoid X Receptor (FXR) (AID 2282979).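 Note: hits raise reporter mRNA above DMSO so AC50 marks FXR activation.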 Particulars: HepG2 Attagene TRANS FXR-GAL4 reporter transcription. A digest of the protocol: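 Transient transfection of HepG2 with multiplexed GAL4-UAS reporter units; exogenous FXR-GAL4 chimera. Dose 24 h → TriZol RNA → oligo(dT) RT → PCR, 6-FAM primer extension, HpaI cut → CE. Gain vs DMSO.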

Assay [3] deals with Oxysterols receptor LXR-alpha (Homo sapiens) (UniProt Q13133). Description: ATG_LXRa_TRANS: Attagene TRANS-FACTORIAL HepG2 Assay for human Liver X Receptor alpha (LXRa) (AID 2282980). The following applies: HepG2 Attagene TRANS reporter, LXRa transactivation. In outline:
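Transfect HepG2 with GAL4-UAS multiplex reporter constructs (TRANS format, chimeric receptor-GAL4); treat 24 h; extract RNA, reverse-transcribe, PCR-amplify, FAM-label, HpaI-digest; resolve fragments by capillary electrophoresis. Upward response vs DMSO.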

Assay [4] concerns the target Oxysterols receptor LXR-beta (Homo sapiens) (UniProt P55055). Description: ATG_LXRb_TRANS: Attagene TRANS-FACTORIAL HepG2 Assay for human Liver X Receptor beta (LXRb) (AID 2282981). The following applies: HepG2 Attagene TRANS GAL4-LXRb reporter, mRNA. In outline: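 Readout: fluorescent reporter mRNA fragments resolved by capillary electrophoresis after RT-PCR. System: transiently transfected human HepG2, exogenous LXRb-Gal4 chimera driving GAL4-UAS reporter, 24 h dosing. Activity fitted upward against DMSO baseline.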

The nature of assay [5]: ATG_M_06_TRANS: Attagene TRANS-FACTORIAL HepG2 Assay for M06 Transcription Factor (Internal Marker) (AID 2282983).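 Note: reporter transcript level by RT-PCR then capillary electrophoresis fluorescence.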 Particulars: HepG2 Attagene TRANS M06 internal marker reporter. A digest of the protocol: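 Background control endpoint: reporter mRNA from transiently transfected HepG2 after 24 h dosing, detected by RT-PCR with capillary electrophoresis fluorescence. Analysed for gain versus DMSO.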

Assay [6] can be described thus: ATG_M_32_TRANS: Attagene TRANS-FACTORIAL HepG2 Assay for M32 Transcription Factor (Internal Marker) (AID 2282984).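 Note: transcript level of a background control reporter unit measured by RT-PCR and capillary electrophoresis.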 Particulars: HepG2 Attagene TRANS M32 internal marker reporter. A digest of the protocol:
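Read-out: fluorescent reporter cDNA fragments resolved by capillary electrophoresis after RT-PCR of total RNA. Transfected HepG2 cells were exposed to chemical for 24 h. Activity scored in the positive direction relative to DMSO.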

The target in assay [7] is Nuclear receptor subfamily 4 group A member 2 (Homo sapiens) (UniProt P43354). Nature of the assay: ATG_NURR1_TRANS: Attagene TRANS-FACTORIAL HepG2 Assay for human Nuclear Receptor Related Protein 1 (NURR1) (AID 2282985). Particulars: HepG2 Attagene TRANS reporter, mRNA readout. In outline: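 Read-out: reporter mRNA induction by RT-PCR plus capillary electrophoresis with fluorescence detection, after 24 h dosing of transfected HepG2 cells. Exogenous NR-Gal4 chimera activity drives GAL4-UAS reporter; activity fitted upward versus DMSO.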
Chain of Nuclear receptor subfamily 4 group A member 2 (Homo sapiens) (P43354 whole entry, looked up, the tested form may be a part): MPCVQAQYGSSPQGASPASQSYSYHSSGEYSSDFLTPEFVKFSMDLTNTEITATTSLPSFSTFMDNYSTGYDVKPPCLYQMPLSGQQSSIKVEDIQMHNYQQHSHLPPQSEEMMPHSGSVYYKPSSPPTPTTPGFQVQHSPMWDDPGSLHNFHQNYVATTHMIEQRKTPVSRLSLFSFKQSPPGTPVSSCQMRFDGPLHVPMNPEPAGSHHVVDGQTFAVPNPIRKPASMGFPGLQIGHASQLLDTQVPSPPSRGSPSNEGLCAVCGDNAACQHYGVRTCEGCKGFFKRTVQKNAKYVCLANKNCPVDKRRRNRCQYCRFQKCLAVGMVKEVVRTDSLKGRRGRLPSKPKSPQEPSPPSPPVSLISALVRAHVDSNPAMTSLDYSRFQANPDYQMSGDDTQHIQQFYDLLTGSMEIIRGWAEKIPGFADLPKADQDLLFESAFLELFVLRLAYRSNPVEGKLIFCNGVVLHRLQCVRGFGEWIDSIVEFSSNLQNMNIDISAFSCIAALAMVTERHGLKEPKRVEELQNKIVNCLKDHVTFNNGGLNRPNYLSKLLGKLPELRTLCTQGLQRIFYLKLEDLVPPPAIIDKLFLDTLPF

For assay [8], the target named is Hepatocyte nuclear factor 4-alpha (Homo sapiens) (UniProt P41235). Nature of the assay: ATG_HNF4a_TRANS: Attagene TRANS-FACTORIAL HepG2 Assay for human Hepatocyte Nuclear Factor 4 alpha (HNF4a) (AID 2282982). Particulars: HepG2 HNF4a transactivation reporter, mRNA readout. In outline:
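Transient MRTU transfection of HepG2, 24 h dosing. Readout: reporter mRNA via RT-PCR + capillary electrophoresis, fluorescence; activity fit upward relative to DMSO control.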

Assay [9] concerns the target Transcriptional activator Myb (Homo sapiens) (UniProt P10242). Description: ATG_Myb_CIS: Attagene CIS-FACTORIAL HepG2 Assay for human Myeloblastosis (Myb) Proto-Oncogene Transcription Factor (AID 2282986; active = hit-call score of the fitted dose curve at least 0.9, where 1 is the maximum; inactive = score below 0.9). Particulars: HepG2 Attagene CIS-FACTORIAL Myb reporter transcription; actives raise or lower the signal. A digest of the protocol:
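In this HepG2 transient-transfection format, cis-regulated reporter mRNA is quantified 24 h post-dosing by RT-PCR with capillary electrophoresis, fitted bidirectionally to DMSO baseline.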

Assay [10] concerns the target Glucocorticoid receptor (Homo sapiens) (UniProt P04150). Description: ATG_GR_TRANS: Attagene TRANS-FACTORIAL HepG2 Assay for human Glucocorticoid Receptor (GR) (AID 2282978).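 Note: activators score as hits since higher reporter transcript over DMSO is fitted.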 The following applies: HepG2 Attagene TRANS GR reporter, mRNA transcription. A digest of the protocol:
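Exogenous NR-GAL4 fusion activity was assessed through induced GAL4-UAS reporter transcripts in transfected human HepG2 cells, quantified after 24 h by RT-PCR and fluorescent capillary electrophoresis with DMSO as baseline.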

Inconclusive results are not listed. Calls of active or inactive are those of the source. Rule for the calls, unless noted: active = hit-call score of the fitted dose curve at least 0.9, where 1 is the maximum; inconclusive = response in the unintended direction; inactive = score below 0.9.

Chain of Bile acid receptor (Homo sapiens) (Q96RI1 whole entry, looked up, the tested form may be a part): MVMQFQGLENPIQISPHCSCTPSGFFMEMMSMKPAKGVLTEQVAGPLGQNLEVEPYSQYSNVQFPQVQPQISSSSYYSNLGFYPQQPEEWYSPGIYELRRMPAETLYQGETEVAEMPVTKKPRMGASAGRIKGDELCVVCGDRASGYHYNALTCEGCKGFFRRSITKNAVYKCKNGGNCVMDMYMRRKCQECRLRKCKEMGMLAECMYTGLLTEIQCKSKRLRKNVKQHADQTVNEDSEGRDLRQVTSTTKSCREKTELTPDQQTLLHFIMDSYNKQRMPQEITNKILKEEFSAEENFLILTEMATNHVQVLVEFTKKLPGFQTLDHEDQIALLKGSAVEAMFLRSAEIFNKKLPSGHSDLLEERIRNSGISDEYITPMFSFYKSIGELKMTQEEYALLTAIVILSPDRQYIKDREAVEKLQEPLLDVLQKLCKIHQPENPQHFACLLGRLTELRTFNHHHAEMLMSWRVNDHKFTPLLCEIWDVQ
Chain of Oxysterols receptor LXR-alpha (Homo sapiens) (Q13133 whole entry, looked up, the tested form may be a part): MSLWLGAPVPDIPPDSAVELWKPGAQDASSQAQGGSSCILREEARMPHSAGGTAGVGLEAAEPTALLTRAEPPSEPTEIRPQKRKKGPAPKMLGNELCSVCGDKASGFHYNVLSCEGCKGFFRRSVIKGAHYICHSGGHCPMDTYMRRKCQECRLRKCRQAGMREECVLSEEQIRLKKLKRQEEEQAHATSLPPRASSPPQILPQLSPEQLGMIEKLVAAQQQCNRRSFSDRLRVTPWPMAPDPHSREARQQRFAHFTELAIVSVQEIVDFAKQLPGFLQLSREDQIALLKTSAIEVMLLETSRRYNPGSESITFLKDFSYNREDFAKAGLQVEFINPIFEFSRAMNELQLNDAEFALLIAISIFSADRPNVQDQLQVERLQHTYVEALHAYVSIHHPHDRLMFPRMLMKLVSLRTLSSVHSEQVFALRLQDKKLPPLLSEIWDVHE
Chain of Estrogen-related receptor gamma (Homo sapiens) (P62508 whole entry, looked up, the tested form may be a part): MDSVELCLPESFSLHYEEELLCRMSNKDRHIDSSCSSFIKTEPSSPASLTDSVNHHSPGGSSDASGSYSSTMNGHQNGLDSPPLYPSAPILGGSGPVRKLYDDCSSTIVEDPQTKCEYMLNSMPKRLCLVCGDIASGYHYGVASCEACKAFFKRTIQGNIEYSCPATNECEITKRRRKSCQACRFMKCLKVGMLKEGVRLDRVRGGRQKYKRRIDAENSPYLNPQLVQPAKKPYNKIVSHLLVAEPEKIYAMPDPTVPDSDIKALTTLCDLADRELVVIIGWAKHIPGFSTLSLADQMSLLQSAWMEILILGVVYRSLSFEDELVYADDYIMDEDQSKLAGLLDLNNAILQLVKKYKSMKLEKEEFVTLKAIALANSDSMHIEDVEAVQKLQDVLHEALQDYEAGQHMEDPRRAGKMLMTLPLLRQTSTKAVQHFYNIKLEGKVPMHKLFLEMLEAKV
Chain of Glucocorticoid receptor (Homo sapiens) (P04150 whole entry, looked up, the tested form may be a part): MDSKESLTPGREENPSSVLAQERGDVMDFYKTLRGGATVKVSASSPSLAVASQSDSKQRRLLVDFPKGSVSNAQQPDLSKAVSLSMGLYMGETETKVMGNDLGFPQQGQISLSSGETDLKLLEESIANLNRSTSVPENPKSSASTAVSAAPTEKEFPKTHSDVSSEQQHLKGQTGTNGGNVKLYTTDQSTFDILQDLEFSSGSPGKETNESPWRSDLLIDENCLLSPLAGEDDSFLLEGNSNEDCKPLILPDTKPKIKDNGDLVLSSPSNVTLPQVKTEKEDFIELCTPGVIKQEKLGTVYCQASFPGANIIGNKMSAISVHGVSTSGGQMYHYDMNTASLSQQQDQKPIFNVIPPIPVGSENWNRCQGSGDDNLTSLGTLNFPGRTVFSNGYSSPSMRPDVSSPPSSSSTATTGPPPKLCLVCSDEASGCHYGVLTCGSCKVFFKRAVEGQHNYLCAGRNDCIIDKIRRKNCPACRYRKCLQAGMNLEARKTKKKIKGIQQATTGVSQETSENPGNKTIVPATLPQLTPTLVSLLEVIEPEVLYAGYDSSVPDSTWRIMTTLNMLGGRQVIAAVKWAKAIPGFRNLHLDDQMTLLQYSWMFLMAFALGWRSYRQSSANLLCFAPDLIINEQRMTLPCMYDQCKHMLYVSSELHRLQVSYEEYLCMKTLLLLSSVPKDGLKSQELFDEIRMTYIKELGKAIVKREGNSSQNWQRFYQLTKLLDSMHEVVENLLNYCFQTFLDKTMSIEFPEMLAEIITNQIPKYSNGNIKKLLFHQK
Chain of Transcriptional activator Myb (Homo sapiens) (P10242 whole entry, looked up): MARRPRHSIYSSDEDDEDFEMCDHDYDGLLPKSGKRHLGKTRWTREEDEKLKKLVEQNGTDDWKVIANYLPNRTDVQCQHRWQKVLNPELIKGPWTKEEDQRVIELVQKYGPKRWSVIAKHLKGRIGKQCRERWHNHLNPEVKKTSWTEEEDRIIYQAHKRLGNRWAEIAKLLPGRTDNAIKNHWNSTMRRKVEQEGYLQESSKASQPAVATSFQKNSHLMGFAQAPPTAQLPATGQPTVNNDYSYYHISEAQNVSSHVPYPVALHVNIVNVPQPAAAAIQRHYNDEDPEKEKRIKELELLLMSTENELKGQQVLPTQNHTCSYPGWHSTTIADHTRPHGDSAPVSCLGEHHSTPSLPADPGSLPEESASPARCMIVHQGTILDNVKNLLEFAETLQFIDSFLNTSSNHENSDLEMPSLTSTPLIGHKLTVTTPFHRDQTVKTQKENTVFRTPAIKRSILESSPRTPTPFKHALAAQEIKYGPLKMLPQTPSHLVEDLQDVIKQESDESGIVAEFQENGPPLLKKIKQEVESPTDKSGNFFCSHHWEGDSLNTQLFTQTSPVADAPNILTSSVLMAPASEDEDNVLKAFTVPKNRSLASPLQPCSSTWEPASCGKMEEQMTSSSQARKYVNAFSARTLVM
Chain of Hepatocyte nuclear factor 4-alpha (Homo sapiens) (P41235 whole entry, looked up): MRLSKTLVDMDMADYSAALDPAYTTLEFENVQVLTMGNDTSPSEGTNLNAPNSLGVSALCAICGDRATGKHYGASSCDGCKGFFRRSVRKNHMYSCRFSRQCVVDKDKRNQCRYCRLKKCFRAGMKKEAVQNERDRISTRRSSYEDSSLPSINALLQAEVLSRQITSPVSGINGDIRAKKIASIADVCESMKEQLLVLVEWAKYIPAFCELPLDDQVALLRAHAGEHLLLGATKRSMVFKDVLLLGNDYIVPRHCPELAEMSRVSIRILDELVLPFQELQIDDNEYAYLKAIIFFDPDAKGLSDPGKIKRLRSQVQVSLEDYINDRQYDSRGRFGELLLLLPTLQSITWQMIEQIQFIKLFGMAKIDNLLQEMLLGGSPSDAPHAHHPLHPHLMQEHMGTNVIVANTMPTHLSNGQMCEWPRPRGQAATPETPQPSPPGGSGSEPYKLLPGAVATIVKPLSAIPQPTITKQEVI
Chain of Oxysterols receptor LXR-beta (Homo sapiens) (P55055 whole entry, looked up, the tested form may be a part): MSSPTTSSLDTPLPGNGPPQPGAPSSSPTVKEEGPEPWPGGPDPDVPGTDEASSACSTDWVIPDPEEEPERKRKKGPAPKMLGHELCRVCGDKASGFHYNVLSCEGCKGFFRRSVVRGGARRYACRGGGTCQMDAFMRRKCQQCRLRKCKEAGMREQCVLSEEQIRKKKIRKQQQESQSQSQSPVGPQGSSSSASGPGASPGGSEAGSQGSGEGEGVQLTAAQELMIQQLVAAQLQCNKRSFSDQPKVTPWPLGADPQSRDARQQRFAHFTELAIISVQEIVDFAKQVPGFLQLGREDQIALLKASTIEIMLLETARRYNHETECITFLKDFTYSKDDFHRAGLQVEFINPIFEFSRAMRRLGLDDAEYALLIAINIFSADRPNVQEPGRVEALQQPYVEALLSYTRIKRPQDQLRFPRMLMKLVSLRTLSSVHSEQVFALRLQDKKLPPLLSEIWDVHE

Take `FC(F)(F)C(F)(F)C(F)(F)C(F)(F)C(F)(F)C(F)(F)CCS`: the outcome in assay [1], in [2], in assay [3], in [4], in [5] and in [6] was inactive. Besides, in assay [7], the compound was classed as inactive.
For the compound `FC(F)(F)C(F)(F)C(F)(F)N(C(F)(F)C(F)(F)C(F)(F)F)C(F)(F)C(F)(F)C(F)(F)F`, the outcome in assay [1], in assay [2], in [3], in [8], in assay [5] and in assay [6] was inactive. Moreover, in assay [9], the call was inactive.
With `Cc1cc(C)cc(O)c1`, the call in assay [1], in assay [10], in assay [3], in assay [4], in assay [8] and in assay [9] was inactive.
In the case of `O=C(O)C(F)(F)C(F)(F)C(F)(F)C(F)(F)C(F)(F)C(F)(F)C(F)(F)C(F)(F)C(F)(F)C(F)(F)C(F)(F)C(F)(F)F`, the compound was classed as inactive in [1], in assay [10], in [2], in [3], in [4] and in assay [8]. For the same compound, the compound was classed as inactive in [5], in assay [6], in assay [7] and in assay [9].
Turning to `FC(F)(F)C(F)(F)C(F)(F)C(F)(F)C(F)(F)C(F)(F)C(F)(F)Br`, the outcome in assay [1], in assay [10], in assay [2], in assay [3], in assay [4] and in assay [8] was inactive. Moreover, the compound was classed as inactive in assay [5] and in assay [6].
Regarding `FC1CC(F)(F)C(F)(F)C1(F)F` (stereo not given), the outcome in assay [1], in assay [10], in assay [2], in assay [3], in assay [4] and in assay [6] was inactive. The compound was called inactive in assay [9].
Regarding `O=C(O)C(F)(F)C(F)(F)C(F)(F)C(F)(F)F`, the outcome in [1], in [10], in assay [2], in assay [3], in assay [4] and in assay [5] was inactive. For the same compound, the compound was classed as inactive in assay [6] and in assay [9].
With `CCCCCCCCCCCCCCCC[N+](C)(C)Cc1ccccc1`, the AC50 (as a rule, the midpoint of the concentration-response curve, whichever way the signal moves) was 45.2 µM (active) in assay [1] and 24.8 µM (active) in assay [8]. Besides, the outcome in [10], in assay [2], in assay [3], in assay [4], in assay [7] and in assay [9] was inactive.
Take `c1ccc(B(c2ccccc2)c2ccccc2)cc1`: the compound was classed as inactive in assay [1], in assay [10], in assay [2], in assay [3], in assay [8] and in [5]. Also, in [6], the compound was classed as inactive.
Regarding `CC/C=C\CCOC(C)=O`, the call in [1], in assay [10], in assay [2], in [3], in assay [4] and in assay [5] was inactive. In addition, the outcome in assay [6] and in assay [7] was inactive.
Turning to `[Co]`, the call in assay [1], in [2], in [3], in assay [4], in assay [6] and in assay [7] was inactive. Also, in assay [9], the call was inactive.
Turning to `CC/C=C\CCOC(=O)c1ccccc1`, the call in [1], in assay [10], in assay [3], in [4], in assay [8] and in [6] was inactive. The compound was classed as inactive in assay [7] and in [9].
Turning to `O=C(O)C(F)(F)C(F)(F)C(F)(F)C(F)(F)C(F)(F)C(F)(F)C(F)(F)C(F)(F)C(F)(F)C(F)F`, the result in [1], in assay [2], in [8], in assay [5] and in [6] was inactive. For the same compound, the AC50 was 50 µM (active) in assay [3], 78 µM (active) in [4] and 28.2 µM (active) in assay [7].
Consider `O=C(O)C(F)(F)C(F)(F)C(F)F`, for which the compound was classed as inactive in assay [1], in assay [10], in [2], in [3], in [4] and in assay [8]. The call in assay [5], in assay [6] and in assay [7] was inactive.
`Cc1ccc(S(=O)(=O)NCl)cc1`: the call in assay [1], in [10], in assay [3], in assay [8], in assay [5] and in assay [7] was inactive.
As for `CC(C)(C)C(=O)CC(=O)C(F)(F)C(F)(F)C(F)(F)F`, the compound was called inactive in assay [1], in assay [10], in [2], in [4], in assay [5] and in [6]. In addition, the result in [7] was inactive.
Turning to `Nc1ccc(S(=O)(=O)Nc2nccs2)cc1`, the compound was classed as inactive in assay [1], in assay [10], in assay [3], in [4], in assay [8] and in assay [5]. The compound was called inactive in assay [6], in [7] and in assay [9].
For the compound `O=S(=O)(OCC(F)F)C(F)(F)F`, the outcome in assay [1], in [10], in [2], in [3], in [4] and in [5] was inactive. The outcome in assay [7] was inactive.
For `C=CC(F)(F)C(F)(F)C(F)(F)C(F)(F)C(F)(F)C(F)(F)C(F)(F)C(F)(F)F`, the compound was called inactive in assay [1], in [10], in assay [2], in [3], in assay [4] and in [8]. Moreover, the call in assay [5], in assay [6], in [7] and in assay [9] was inactive.
On to `O=S(=O)(OCCOC(F)(F)F)C(F)(F)F`, for which the compound was called inactive in assay [1], in [10], in assay [2], in [3], in assay [4] and in assay [8]. Moreover, the call in [5], in assay [6], in [7] and in [9] was inactive.
On to `O=C(O)C(F)(OC(F)(F)C(F)(OC(F)(F)C(F)(OC(F)(F)C(F)(F)C(F)(F)F)C(F)(F)F)C(F)(F)F)C(F)(F)F` (stereo not given), for which the result in assay [1], in [10], in assay [2], in assay [3], in assay [4] and in assay [5] was inactive. For the same compound, the compound was classed as inactive in [7] and in assay [9].
Consider `CCCCC(CC)COP(=O)(O)OCC(CC)CCCC` (stereo not given), for which the compound was classed as inactive in assay [1], in assay [10], in assay [2], in assay [6] and in [9].
